CRE Fsk mod: alters forskolin-stimulated CRE reporter signaling in CHO cells | 71,000 compounds, 2.5% hits | CHO CRE-bla reporter (cAMP response element driving beta-lactamase), forskolin EC10, beta-lactamase ratio | Potency, µM (titrated, usually from 38.2 µM), for inactives: at the highest dose activity change, negative = inhibition, usual class: activators | AID 662; active = well fitted activation curve with a large enough effect in the signal ratio, with a control signal flat, not every such curve was filed as active; inconclusive = small, poorly fitted or top-dose-only effect, or effect the other way, or a change in a side signal; the % refers to the signal ratio; note: potency is the fitted concentration of half-maximal effect; % of control where 0% means no effect
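Reporter-gene assay: CHO cells with beta-lactamase behind cAMP responsive elements, co-treated with compound and EC10 NKH 477 for 3 hours at 37 degrees Celsius. Activity came from the 460/530 nm CCF4 emission ratio.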
HEK293 cAMP cs: counter-screen for TSHR agonists: cAMP increase in parental HEK293 | 73,000 compounds, 2.5% hits | Potency, µM (top dose mostly 57.1 µM), inactives show top-dose activation, most hits filed as activators | parental HEK293 CNG cAMP sensor, membrane potential fluorescence; note: potency is the fitted concentration of half-maximal effect; % of control where 0% means no effect; nearly all actives have a fitted effect of over 55% in size
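Counterscreen for endogenous-receptor signalling: CNG-channel HEK 293 cells report cAMP rise by membrane depolarization. After 60 min dye equilibration with 100 uM RO 20-1724, compounds incubated 30 min before bottom-read fluorescence at 590 nm.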
TSHR ag: activates the human thyroid stimulating hormone receptor; 73,000 compounds, 0.48% hits; Potency, µM (titrated, usually from 57.1 µM), for the others: at the highest dose activation, most hits filed as activators; P16473; AID 926; HEK293-CNG-TSHR cells (CNG channel as cAMP sensor), membrane potential dye, cAMP; active = well fitted activation curve with a large enough effect in the main read-out, with a control signal flat, not every such curve was filed as active; inconclusive = small, poorly fitted or top-dose-only effect, or a change in a side signal; inactive = no such curve, though single readings can be large or run the other way; % of control where 0% means no effect;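 note: the control signal comes from parental cells without the receptor; potency is the fitted concentration of half-maximal effect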
Target sequence (P16473 whole entry, looked up): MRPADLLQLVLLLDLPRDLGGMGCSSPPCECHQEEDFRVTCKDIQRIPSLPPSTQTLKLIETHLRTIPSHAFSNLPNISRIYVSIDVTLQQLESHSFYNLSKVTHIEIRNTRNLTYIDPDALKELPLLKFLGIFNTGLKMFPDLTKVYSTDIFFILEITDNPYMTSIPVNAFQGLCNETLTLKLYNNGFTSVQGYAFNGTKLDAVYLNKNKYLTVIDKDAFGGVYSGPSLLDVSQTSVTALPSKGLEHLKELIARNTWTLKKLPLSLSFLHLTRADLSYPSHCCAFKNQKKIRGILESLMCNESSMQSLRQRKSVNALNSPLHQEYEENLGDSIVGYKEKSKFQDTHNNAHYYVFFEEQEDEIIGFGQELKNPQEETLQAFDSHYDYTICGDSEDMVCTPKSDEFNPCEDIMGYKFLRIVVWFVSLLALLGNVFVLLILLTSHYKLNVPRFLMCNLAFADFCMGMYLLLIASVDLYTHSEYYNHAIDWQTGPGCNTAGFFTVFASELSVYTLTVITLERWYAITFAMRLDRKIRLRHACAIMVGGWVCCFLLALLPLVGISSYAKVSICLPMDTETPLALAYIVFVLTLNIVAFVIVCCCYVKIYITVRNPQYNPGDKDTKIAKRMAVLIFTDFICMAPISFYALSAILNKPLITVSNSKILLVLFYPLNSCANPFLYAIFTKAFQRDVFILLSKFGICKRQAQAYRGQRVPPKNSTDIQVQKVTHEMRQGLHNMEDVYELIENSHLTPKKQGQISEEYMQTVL
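HEK 293 cells stably expressing TSHR and a cAMP-gated CNG channel; parental CNG-only cells as counterscreen. Cells preloaded 60 min with membrane potential dye plus 100 uM RO 20-1724, then compound 30 min; fluorescence read at 590 nm.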
IkB signaling: suppresses IkB signaling in ABC-DLBCL reporter cells; ABC-DLBCL IkBa-CBG/CBR dual luciferase ratio, 4 h; response scale: scaled: untreated 0%, proteasome inhibitor 100%; Potency, µM (highest dose often 57.1 µM), inactives show at the top dose IkBa stabilization activation; 110,000 compounds, 0.04% hits; AID 445; active = well fitted curve in the direction sought with a large enough effect in the signal ratio, not every such curve was filed as active; inconclusive = small, poorly fitted or top-dose-only effect, or a change in a side signal; the % refers to the signal ratio;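 note: potency is the fitted concentration of half-maximal effect; the direction sought is a rising ratio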
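Curves were fitted separately to fusion (green), unfused (red) and ratio luminescence, then classed by r2, magnitude and activity. Cells: OCI-Ly3, 4 h compound plus doxycycline at 37C; 10 uM MG-132 defined full response.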
ERK AVP block: vasopressin-driven ERK pathway inhibition; Potency, µM (doses to about 57.5 µM), without a hit: at the top dose activity, negative = inhibition, most hits filed as inhibitors; HEK293-V1b, vasopressin-stimulated pERK AlphaScreen; 72,000 compounds, 0.99% hits; AID 995; note: potency is the fitted concentration of half-maximal effect; % is set by controls: 0 for no effect and ±100 for the full control effect; nearly all actives have a fitted effect of over 55% in size
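qHTS, compounds titrated on V1b-expressing HEK293 cells. Preincubation 30 min at 37C, vasopressin 25 nM for 5 min, lysis 10 min, bead incubation 5 hr at room temperature.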
CHO via 24h: reduces CRE-bla CHO cell viability after 24 hours; shares compounds with CRE Fsk mod; CRE-bla CHO viability, ATP luminescence, 24 h; activity, negative = viability loss, % at 46.1 µM; 120 tested, under 10 active
CHO tox 40h: reduces CRE-bla CHO cell viability after 40 hours; shares compounds with CRE Fsk mod; CRE-bla CHO viability, ATP luminescence, 40 h; Potency, µM, without a hit: max response, hits mostly inhibitors; 120 tested, under 10 active; AID 906
CRE-luc potent: boosts CRE luciferase signal in HEK293 cells. 120 compounds, 80% hits. Potency, µM (top dose mostly 38.3 µM), without a hit: top-dose activity, positive = activation, actives largely listed as activators. HEK293 CRE-luc2P, NKH477 EC10 potentiation, luminescence, 4 h. shares compounds with CRE Fsk mod
* hit, by the source's call; u = inconclusive; x = no result given; ! = not active in a repeat; [ ] = dose if it differs, or a comment. This is a sample that favours compounds with a hit; in the whole collection about 3.6% have one here. Unless noted, calls come from the whole dose curve; as a rule, active = well fitted curve in the direction sought with a large enough effect; inconclusive = small, poorly fitted or top-dose-only effect, or another doubt; inactive = no such curve, though single readings can be large; an effect the other way counts as inactive or inconclusive.

SMILES	CRE Fsk mod	HEK293 cAMP cs	TSHR ag	IkB signaling	ERK AVP block	CHO via 24h	CHO tox 40h	CRE-luc potent
CCOC(=O)c1c(NC(=O)CSc2nnc(-c3cccnc3)n2Cc2ccco2)sc(C)c1C	4µM*	u	u	u	10%	x	x	x
Cn1c(=O)[nH]c(=O)c2c1nc(Br)n2CCOc1ccccc1	3.2µM*	-13%	-1%	1%	u	x	x	x
Cn1c(C(=O)NC2CC2)cc2c(=O)n(C)c3ccccc3c21	5µM*	u	u	2%	-6%	-9	-22%	10µM*
CCCCNc1c(C(=O)OCC)c(C)nc2c1cnn2CC	3.2µM*!	22%	0%[25.6 µM]	u	u	-21	u	0.79µM*
Cc1ccc(C)c2[nH]c(=O)c(CN(CCN3CCOCC3)Cc3nnnn3CC3CCCO3)cc12 (stereo unspecified)	-1%	u	u	1%	9%	x	x	x
Cn1c(SCC(=O)N2CCOCC2)nc2sc3c(c2c1=O)CCCC3	15%	1%	6%	0%	-12%	-7	-17%	3.5µM*
CCCN(C#N)c1nc(NCC)nc(NC(C)C)n1	10µM*	u	u	u	-12%	-8	-16%	1.4µM*
Cn1ccnc1SCC(=O)c1ccc(Br)cc1	-5%	-2%	6%[11.4 µM]	7%	-14%	x	x	x
COc1cc(C2=NOC(C(=O)N3CCN(c4ccc(F)cc4)CC3)C2)cc(OC)c1OC (stereo unspecified)	0.63µM*	17%	5%	u	7%	-6	-12%	4µM*
CSc1nc2ccc(Nc3nc(N4CCOCC4)nc(N4CCOCC4)n3)cc2s1	3.2µM*	1%[11.4 µM]	4%[11.4 µM]	u	u	-22	u	0.63µM*
CCCc1nc2oc3c(NCc4ccccn4)ncnc3c2c2c1COC(C)(C)C2	0.79µM*	25%	x	-2%	-20%	-10	-16%	0.4µM*
CCOC(=O)c1ccccc1NC(=O)c1cc2c(s1)-c1c(C)cccc1OC2	x	x	x	15%	x	x	x	x
CCOC(=O)c1c(CN2CCCCC2)n(C)c2cc(Br)c(O)c(CN(C)C)c12	7%	14%	-2%	2%	-11%	x	x	x
COc1ccc(CNc2cc(-c3ccccc3OC)ncn2)c(OC)c1	u	u	u	1%[11.4 µM]	u	x	x	x
COc1cc(-c2nnc3sc(-c4ccco4)nn23)cc(OC)c1OC	1µM*	-1%	-3%	0%	-19%	-7	-25%	3.2µM*
O=C(CN1C(=O)C2C3C=CC(C3)C2C1=O)Nc1cccc2c1CCCC2 (stereo unspecified)	u	u	u	3%	20%	x	x	x
CCc1cccc(NC(=O)c2ccc3c(c2)c(C)c(C)n3Cc2ccc(F)cc2)c1	x	x	x	0%	x	x	x	x
Cc1onc(-c2ccccc2Cl)c1C(=O)NCCn1c(C)cc2ccccc21	-15%	6%	26%	-2%	x	x	x	x
COc1cc(NC(=O)c2cccc3c2C(=O)N(Cc2cccnc2)C3)cc(OC)c1OC	2µM*	14%	9%	-3%	41%	-15	u	0.79µM*
Cc1nc(NCc2ccc3c(c2)OCO3)c2oc3ccccc3c2n1	2.5µM*	u	u	u	u	-8	-19%	13µM*
CN(C)c1ncc2nc(-c3ccccc3)c(=O)n(C3CC3)c2n1	u	u	u	-1%[11.4 µM]	44%	x	x	x
CCCSc1nc2c(cnn2-c2ccc(F)cc2)c(=O)[nH]1	2µM*	-5%	4%	-3%	x	3	-16%	6.3µM*
CSc1nc(-c2ccccc2)nc2c1COC(C)(C)C2	u	18%	11%	4%	18%	x	x	x
Cc1nn(-c2ccccc2)c(C)c1C(=O)OCC(=O)c1c(N)n(CC(C)C)c(=O)n(C)c1=O	-11%	16µM*	u	u	u	x	x	x
O=C(C1CCCCC1)N(Cc1ccccc1)c1ccccn1	5%	14%	16%	-1%	-8%	x	x	x
SMILES	CRE Fsk mod	HEK293 cAMP cs	TSHR ag	IkB signaling	ERK AVP block	CHO via 24h	CHO tox 40h	CRE-luc potent
Cc1ccc2c(c1)c1nc3ccccc3nc1n2CCN1CCOCC1	1.3µM*	12%	x	-1%	-20%	-17	u	4µM*
CCOC(=O)C1=C(CN2CCC(C)CC2)NC(=O)NC1c1ccc(Cl)cc1 (stereo unspecified)	13µM*	24%	27%	-2%	7%	-14	-36%	13µM*
CN(C)C=Nc1ncc2c3ccccc3n(CCN(C)C)c2c1C#N	0%	21%	-6%	-8%	-24%	x	x	x
COc1cccc(C2=NS(=O)(=O)N(C)C(C(=O)Nc3ccccc3SC)=C2)c1	x	x	x	9%	x	x	x	x
COc1cccc2c(C)nc(Nc3nc(CSc4nnc(C)s4)cc(=O)[nH]3)nc12	u	9%	12%	-1%	18%	u	-90%	6.3µM*
Cc1nnc(NC(=O)CSc2nnc(Cc3cccn3C)n2C)s1	-7%	u	u	0%	x	x	x	x
CCOC(=O)c1cc(-c2ccccc2)n(CCCC(=O)Nc2ccc(C)cc2C)c1C	x	x	x	-3%	x	x	x	x
O=C1CSC(c2cn(-c3ccccc3)nc2-c2ccccc2)N1Cc1ccco1 (stereo unspecified)	-6%	18%	x	u	u	x	x	x
COc1nc(Nc2nc3ccccc3c(=O)[nH]2)nc2ccc(C)cc12	1.6µM*	7%[11.4 µM]	3%[11.4 µM]	u	-13%	u	4µM*	u
COc1cc(C(=O)O)ccc1OC(C)=O	3%	u	u	-4%	-10%	x	x	x
CCN(CC)C(=O)Oc1ccc2c(=O)c(-c3ccc(OC)cc3)coc2c1	u	u	u	1%	u	x	x	x
O=S(=O)(Nc1cccc(-c2nc3cccnc3s2)c1)c1ccc2c(c1)OCCO2	3.2µM*	2%	91%	u	x	6	-14%	11µM*
COc1cc2c(cc1OC)-c1c(OC)c(OC)cc3ccnc(c13)C2=O	u	-5%	-4%	-2%[11.4 µM]	-25%	-19	u	0.16µM*
O=C(O)/C=C\[C@H](O)c1ccc(Cl)cc1	-8%	u	u	27%	-3%	x	x	x
NC[C@@H]1O[C@H](c2ccccc2)Cc2c1ccc(O)c2O	-8%	-8%	6%	1%	-14%	x	x	x
Nn1c(SCc2csc(-c3ccccc3)n2)nnc1-c1cccs1	6%	25µM*	u	1%	7%	x	x	x
Cc1ccc2cc3cc(C(=O)N(C)C4CCCCC4)oc3nc2c1	u	22%	14%	-3%	4%	x	x	x
COC(=O)Nc1nc2ccc(C(=O)c3cccs3)cc2[nH]1	0.079µM*	5%[25.6 µM]	u	u	28%	u	-19%	u
